# Measurements as given in the supplement of paper PMC3898565.
# ± gives the uncertainty stated by the source.
# Test system: U87
# Assay: cell viability relative to vehicle control; higher = less growth inhibition (less active)
# Conditions: 10 µM; 72 h
# 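Note: viable cell number estimated from Alamar Blue fluorescence read at 560/90, part of a single-dose primary screen of an FDA-approved drug library.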
row,Structure (SMILES),cell viability
1,C=C(C)[C@@H]1[C@H]2OC(=O)[C@@H]1[C@]1(O)C[C@H]3O[C@]34C(=O)O[C@H]2[C@]14C.CC(C)(O)[C@@H]1[C@H]2OC(=O)[C@@H]1[C@]1(O)C[C@H]3O[C@]34C(=O)O[C@H]2[C@]14C [Picrotin - Picrotoxinin],105 ± 1.3%
2,CC(C)CC(N(C)C)C1(c2ccc(Cl)cc2)CCC1 (centres undefined),108 ± 1.9%
3,CC[C@@H](C(N)=O)N1CCCC1=O,110 ± 12%
4,Cc1ccc(-c2nc3ccc(C)cn3c2CC(=O)N(C)C)cc1,106 ± 1.9%
5,NC1=NC(=O)C(c2ccccc2)O1 (centres undefined) [Pemoline],102.8 ± 0.87%
6,CC(C)[C@]12O[C@H]1[C@@H]1O[C@]13[C@]1(O[C@H]1C[C@H]1C4=C(CC[C@@]13C)C(=O)OC4)[C@@H]2O,26.3 ± 2.5%
7,Cc1ncc2n1-c1ccc(Cl)cc1C(c1ccccc1F)=NC2,102.2 ± 0.87%
8,CN1CC[C@]23CCCC[C@H]2[C@H]1Cc1ccc(O)cc13,101.4 ± 0.14%
9,c1ccc2c3c([nH]c2c1)CNCC3,104 ± 1.1%
10,CCN(C(C)=O)c1cccc(-c2ccnc3c(C#N)cnn23)c1 [Zaleplon],111.7 ± 0.3%
11,C[C@]12Cc3c[nH]nc3C[C@@H]1CC[C@@H]1[C@@H]2CC[C@@]2(C)[C@H]1CC[C@]2(C)O [Stanozolol],107 ± 2.4%
12,COc1ccc2[nH]cc(C3=CCNCC3)c2c1,105 ± 2.3%
13,C[C@]12C/C(=C/O)C(=O)C[C@@H]1CC[C@@H]1[C@@H]2CC[C@@]2(C)[C@H]1CC[C@]2(C)O [Oxymetholone],113 ± 2.5%
14,c1ccc(Cn2ccnc2)cc1,105 ± 1.2%
15,Cc1nnc2n1-c1ccc(Cl)cc1C(c1ccccc1)=NC2 [Alprazolam],89.23 ± 0.4%
16,O=C1Nc2ccc(Cl)cc2C(c2ccccc2Cl)=NC1O (centres undefined) [Lorazepam],105.6 ± 0.26%
17,NC(=O)OCCCc1ccccc1,104 ± 1.9%

row,Structure (SMILES),cell viability
1,O=C1CN=C(c2ccccc2)c2cc([N+](=O)[O-])ccc2N1 [Nitrazepam],103.3 ± 0.55%
2,FC(F)(F)c1cccc(N2CCNCC2)c1,109 ± 1.2%
3,COc1cc2c(cc1OC)[C@@]13CCN4CC5=CCO[C@H]6CC(=O)N2[C@H]1[C@H]6[C@H]5C[C@H]43 [Brucine],107 ± 1.1%
4,C[C@]12CCC(=O)C=C1CC[C@@H]1[C@@H]2CC[C@@]2(C)[C@H]1CC[C@]2(C)O [Methyltestosterone],66.4 ± 2.3%
5,CCN(CC)CCOC(=O)C(O)(c1ccccc1)c1ccccc1,101 ± 3.5%
6,C[N+]1(C)CCN(c2ccccc2)CC1,96.62 ± 0.74%
7,CN1C(=O)CN=C(c2ccccc2)c2cc([N+](=O)[O-])ccc21 [Nimetazepam],108 ± 2.6%
8,O=C(O)C(Cl)Cl,101 ± 1.6%
9,N=C(NCc1ccc(Cl)cc1)SCCCc1c[nH]cn1 [Clobenpropit],102 ± 1.4%
10,Oc1cc2c(cc1O)[C@H]1c3ccccc3CN[C@@H]1CC2,109 ± 1.4%
11,COc1ccc(C(CN(C)C)C2(O)CCCCC2)cc1 (centres undefined),103 ± 1.8%
12,C#CCN(C)[C@H](C)Cc1ccccc1 [Selegiline],103 ± 1.2%
13,CCCN1C[C@H](CSC)C[C@@H]2c3cccc4[nH]cc(c34)C[C@H]21 [Pergolide],109.4 ± 1%
14,COc1cccc(C2(O)CCCCC2CN(C)C)c1 (centres undefined) [Tramadol],102 ± 2.1%
15,c1ccc2c(c1)Nc1ccccc1S2,110.5 ± 0.17%
16,OC1CCCCC1N1CCC(c2ccccc2)CC1 (centres undefined),95 ± 2.2%
17,COc1cc(N)c(Cl)cc1C(=O)NC1CN2CCC1CC2 (centres undefined) [Zacopride],101.7 ± 0.79%
